# Measured values taken from the supplement of paper PMC7411054.
# Tests used:
# Conditions in all cases: treatment time: 24 h
# A549-TUBA1B-RELA [1] = experiment: lowest phenotypically active concentration; higher = less potent
# Procedure, shortened: (§1)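 After 24 h at 0.3, 1, 3 or 9 µM, with four wells per treatment, fifteen gene-edited A549, HepG2 and WPMY1 reporter lines carrying BFP, GFP and RFP/FusionRed were imaged live. Each well's live-cell features were expressed relative to solvent control wells. Deviation required ≥3 of 4 wells past the 95th percentile of control Euclidean distances, and reproducibility a median replicate Pearson correlation over the 95th percentile of non-replicates. Phenotypic activity rested on both.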
# A549-ACTB-RAB5A = experiment: phenotypically active (imaging signature differs from DMSO and reproducible) at any of 0.3-9 uM (binary (1 = active, 0 = inactive)); higher = active
# Procedure, shortened: as §1
# A549-CANX-COX4 = experiment: as above
# Procedure, shortened: as §1
# A549-GM130-SQSTM1 [2] = experiment: as above
# Procedure, shortened: as §1
# A549-TP53BP1-CLTA = experiment: as above
# Procedure, shortened: as §1
# A549-TUBA1B-RELA [3] = experiment: as above
# Procedure, shortened: as §1
# HepG2-ACTB-RAB5A [4] = experiment: as above
# Procedure, shortened: as §1
# HepG2-CANX-COX4 = experiment: as above
# Procedure, shortened: as §1
# HepG2-GM130-SQSTM1 = experiment: as above
# Procedure, shortened: as §1
# HepG2-TP53BP1-CLTA = experiment: as above
# Procedure, shortened: as §1
# HepG2-TUBA1B-RELA = experiment: as above
# Procedure, shortened: as §1
# WPMY1-ACTB-RAB5A = experiment: as above
# Procedure, shortened: as §1
# WPMY1-CANX-COX4 = experiment: as above
# Procedure, shortened: as §1
# WPMY1-GM130-SQSTM1 [5] = experiment: as above
# Procedure, shortened: as §1
# WPMY1-TP53BP1-CLTA = experiment: as above
# Procedure, shortened: as §1
# WPMY1-TUBA1B-RELA = experiment: as above
# Procedure, shortened: as §1
# HepG2-ACTB-RAB5A [6] = experiment: lowest phenotypically active concentration; higher = less potent
# Procedure, shortened: as §1
# WPMY1-GM130-SQSTM1 [7] = experiment: as above
# Procedure, shortened: as §1
# A549-GM130-SQSTM1 [8] = experiment: as above
# Procedure, shortened: as §1
smiles,measurement,setting,value
O=C(/C=C/c1ccc(O)cc1)c1ccc(O)cc1O [Isoliquiritigenin],lowest phenotypically active concentration,A549-TUBA1B-RELA [1],9 µM
same,phenotypically active,A549-ACTB-RAB5A,0 (inactive)
same,phenotypically active,A549-CANX-COX4,0 (inactive)
same,phenotypically active,A549-GM130-SQSTM1 [2],0 (inactive)
same,phenotypically active,A549-TP53BP1-CLTA,0 (inactive)
same,phenotypically active,A549-TUBA1B-RELA [3],1 (active)
same,phenotypically active,HepG2-ACTB-RAB5A [4],0 (inactive)
same,phenotypically active,HepG2-CANX-COX4,0 (inactive)
same,phenotypically active,HepG2-GM130-SQSTM1,1 (active)
same,phenotypically active,HepG2-TP53BP1-CLTA,0 (inactive)
same,phenotypically active,HepG2-TUBA1B-RELA,0 (inactive)
same,phenotypically active,WPMY1-ACTB-RAB5A,0 (inactive)
same,phenotypically active,WPMY1-CANX-COX4,1 (active)
same,phenotypically active,WPMY1-GM130-SQSTM1 [5],0 (inactive)
same,phenotypically active,WPMY1-TP53BP1-CLTA,1 (active)
same,phenotypically active,WPMY1-TUBA1B-RELA,0 (inactive)
S=c1[nH]cnc2nc[nH]c12 [mercaptopurine],lowest phenotypically active concentration,HepG2-ACTB-RAB5A [6],9 µM
same,lowest phenotypically active concentration,WPMY1-GM130-SQSTM1 [7],9 µM
same,phenotypically active,A549-ACTB-RAB5A,0 (inactive)
same,phenotypically active,A549-CANX-COX4,0 (inactive)
same,phenotypically active,A549-GM130-SQSTM1 [2],0 (inactive)
same,phenotypically active,A549-TP53BP1-CLTA,0 (inactive)
same,phenotypically active,A549-TUBA1B-RELA [3],0 (inactive)
same,phenotypically active,HepG2-ACTB-RAB5A [4],1 (active)
same,phenotypically active,HepG2-CANX-COX4,1 (active)
same,phenotypically active,HepG2-GM130-SQSTM1,0 (inactive)
same,phenotypically active,HepG2-TP53BP1-CLTA,0 (inactive)
same,phenotypically active,HepG2-TUBA1B-RELA,1 (active)
same,phenotypically active,WPMY1-ACTB-RAB5A,0 (inactive)
same,phenotypically active,WPMY1-CANX-COX4,1 (active)
same,phenotypically active,WPMY1-GM130-SQSTM1 [5],1 (active)
same,phenotypically active,WPMY1-TP53BP1-CLTA,0 (inactive)
same,phenotypically active,WPMY1-TUBA1B-RELA,1 (active)
Cc1cc(C)c(C)c(S(=O)(=O)Nc2ccc(N3CC[C@H](C(=O)O)C3)c3ccccc23)c1C,lowest phenotypically active concentration,A549-GM130-SQSTM1 [8],9 µM
same,lowest phenotypically active concentration,WPMY1-GM130-SQSTM1 [7],1 µM
same,phenotypically active,A549-ACTB-RAB5A,0 (inactive)
same,phenotypically active,A549-CANX-COX4,0 (inactive)
same,phenotypically active,A549-GM130-SQSTM1 [2],1 (active)
same,phenotypically active,A549-TP53BP1-CLTA,0 (inactive)
same,phenotypically active,A549-TUBA1B-RELA [3],0 (inactive)
same,phenotypically active,HepG2-ACTB-RAB5A [4],0 (inactive)
same,phenotypically active,HepG2-CANX-COX4,0 (inactive)
same,phenotypically active,HepG2-GM130-SQSTM1,1 (active)
same,phenotypically active,HepG2-TP53BP1-CLTA,0 (inactive)
same,phenotypically active,HepG2-TUBA1B-RELA,0 (inactive)
same,phenotypically active,WPMY1-ACTB-RAB5A,0 (inactive)
same,phenotypically active,WPMY1-CANX-COX4,0 (inactive)
same,phenotypically active,WPMY1-GM130-SQSTM1 [5],1 (active)
same,phenotypically active,WPMY1-TP53BP1-CLTA,0 (inactive)
same,phenotypically active,WPMY1-TUBA1B-RELA,0 (inactive)
CCCCCCCCCCCCC/C=C/[C@H](O)[C@H](N)CO [D-erythro-Sphingosine (synthetic)],lowest phenotypically active concentration,A549-GM130-SQSTM1 [8],9 µM
same,lowest phenotypically active concentration,WPMY1-GM130-SQSTM1 [7],9 µM
same,phenotypically active,A549-ACTB-RAB5A,0 (inactive)
same,phenotypically active,A549-CANX-COX4,0 (inactive)
same,phenotypically active,A549-GM130-SQSTM1 [2],1 (active)
same,phenotypically active,A549-TP53BP1-CLTA,0 (inactive)
same,phenotypically active,A549-TUBA1B-RELA [3],0 (inactive)
same,phenotypically active,HepG2-ACTB-RAB5A [4],0 (inactive)
same,phenotypically active,HepG2-CANX-COX4,0 (inactive)
same,phenotypically active,HepG2-GM130-SQSTM1,0 (inactive)
same,phenotypically active,HepG2-TP53BP1-CLTA,0 (inactive)
same,phenotypically active,HepG2-TUBA1B-RELA,0 (inactive)
same,phenotypically active,WPMY1-ACTB-RAB5A,0 (inactive)
same,phenotypically active,WPMY1-CANX-COX4,0 (inactive)
same,phenotypically active,WPMY1-GM130-SQSTM1 [5],1 (active)
same,phenotypically active,WPMY1-TP53BP1-CLTA,0 (inactive)
same,phenotypically active,WPMY1-TUBA1B-RELA,0 (inactive)
CCc1c(C(=O)Nc2cc(S(=O)(=O)N(CC)CC)ccc2O)[nH]c(C)c1C(C)=O,lowest phenotypically active concentration,HepG2-ACTB-RAB5A [6],9 µM
same,lowest phenotypically active concentration,WPMY1-GM130-SQSTM1 [7],9 µM
same,phenotypically active,A549-ACTB-RAB5A,0 (inactive)
same,phenotypically active,A549-CANX-COX4,0 (inactive)
same,phenotypically active,A549-GM130-SQSTM1 [2],0 (inactive)
same,phenotypically active,A549-TP53BP1-CLTA,0 (inactive)
same,phenotypically active,A549-TUBA1B-RELA [3],0 (inactive)
same,phenotypically active,HepG2-ACTB-RAB5A [4],1 (active)
same,phenotypically active,HepG2-CANX-COX4,1 (active)
same,phenotypically active,HepG2-GM130-SQSTM1,0 (inactive)
same,phenotypically active,HepG2-TP53BP1-CLTA,0 (inactive)
same,phenotypically active,HepG2-TUBA1B-RELA,0 (inactive)
same,phenotypically active,WPMY1-ACTB-RAB5A,0 (inactive)
same,phenotypically active,WPMY1-CANX-COX4,0 (inactive)
same,phenotypically active,WPMY1-GM130-SQSTM1 [5],1 (active)
same,phenotypically active,WPMY1-TP53BP1-CLTA,0 (inactive)
same,phenotypically active,WPMY1-TUBA1B-RELA,0 (inactive)
O=c1c(O)c(-c2ccc(O)cc2)oc2cc(O)cc(O)c12 [Kaempferol],lowest phenotypically active concentration,A549-GM130-SQSTM1 [8],9 µM
same,lowest phenotypically active concentration,WPMY1-GM130-SQSTM1 [7],9 µM
same,phenotypically active,A549-ACTB-RAB5A,0 (inactive)
same,phenotypically active,A549-CANX-COX4,0 (inactive)
same,phenotypically active,A549-GM130-SQSTM1 [2],1 (active)
same,phenotypically active,A549-TP53BP1-CLTA,0 (inactive)
same,phenotypically active,A549-TUBA1B-RELA [3],0 (inactive)
same,phenotypically active,HepG2-ACTB-RAB5A [4],0 (inactive)
same,phenotypically active,HepG2-CANX-COX4,0 (inactive)
same,phenotypically active,HepG2-GM130-SQSTM1,0 (inactive)
same,phenotypically active,HepG2-TP53BP1-CLTA,0 (inactive)
same,phenotypically active,HepG2-TUBA1B-RELA,0 (inactive)
same,phenotypically active,WPMY1-ACTB-RAB5A,0 (inactive)
same,phenotypically active,WPMY1-CANX-COX4,1 (active)
same,phenotypically active,WPMY1-GM130-SQSTM1 [5],1 (active)
same,phenotypically active,WPMY1-TP53BP1-CLTA,1 (active)
same,phenotypically active,WPMY1-TUBA1B-RELA,0 (inactive)
CCc1ccc(/C=C/C(=O)Nc2ccc(C(C)=O)cc2)o1 [Heclin],lowest phenotypically active concentration,A549-GM130-SQSTM1 [8],9 µM
same,lowest phenotypically active concentration,A549-TUBA1B-RELA [1],9 µM
same,phenotypically active,A549-ACTB-RAB5A,0 (inactive)
same,phenotypically active,A549-CANX-COX4,0 (inactive)
same,phenotypically active,A549-GM130-SQSTM1 [2],1 (active)
same,phenotypically active,A549-TP53BP1-CLTA,0 (inactive)
same,phenotypically active,A549-TUBA1B-RELA [3],1 (active)
same,phenotypically active,HepG2-ACTB-RAB5A [4],0 (inactive)
same,phenotypically active,HepG2-CANX-COX4,0 (inactive)
same,phenotypically active,HepG2-GM130-SQSTM1,0 (inactive)
same,phenotypically active,HepG2-TP53BP1-CLTA,0 (inactive)
same,phenotypically active,HepG2-TUBA1B-RELA,0 (inactive)
same,phenotypically active,WPMY1-ACTB-RAB5A,0 (inactive)
same,phenotypically active,WPMY1-CANX-COX4,0 (inactive)
same,phenotypically active,WPMY1-GM130-SQSTM1 [5],0 (inactive)
same,phenotypically active,WPMY1-TP53BP1-CLTA,0 (inactive)
same,phenotypically active,WPMY1-TUBA1B-RELA,0 (inactive)
